Screening data: PubChem BioAssay, The Scripps Research Institute Molecular Screening Center
A selection: hits, their analogues and other compounds. The true share with any hit is near 3.5%.
GPR151 ag: activators of human GPR151, primary screen, cell-based, PathHunter beta-arrestin, luminescence; PathHunter beta-arrestin GPR151 cells; activation, % at 11.2 µM; actives 1% (n = 650,000); in the data active means activation above about 4.9%
FBW7 activator: FBW7 E3 ligase activators, primary screen, biochemical, AlphaScreen, human; F-box/WD repeat-containing protein 7 (Homo sapiens), Q969H0; AlphaScreen FBW7–phospho-cyclin E peptide binding, activator screen; normalized activity (activation), % at 26.1 µM; actives 0.13% (n = 650,000); AID 1259310, 2017; in the data active means normalized activity above about 1.9%;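 further: purified mutant Fbw7 with reduced substrate affinity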
TEAD-YAP inh: TEAD-YAP interaction inhibition, primary screen, TEAD-YAP interaction inhibitor project, luminescence, HEK-TIYL cells. TEAD-Gal4/YAP UAS-luciferase luminescence. inhibition, % at 9.12 µM. actives 1.4% (n = 640,000); in the data active means inhibition above about 32%
MITF primary: MITF inhibitors, primary screen, biochemical, AlphaScreen, human; Microphthalmia-associated transcription factor (Homo sapiens), O75030; AlphaScreen MITF homodimerization, bead proximity signal; inhibition, % at 2.6 µM; actives 0.91% (n = 650,000); AID 1259374, 2018; in the data active means inhibition above about 50%
Target sequence (O75030 whole entry, looked up): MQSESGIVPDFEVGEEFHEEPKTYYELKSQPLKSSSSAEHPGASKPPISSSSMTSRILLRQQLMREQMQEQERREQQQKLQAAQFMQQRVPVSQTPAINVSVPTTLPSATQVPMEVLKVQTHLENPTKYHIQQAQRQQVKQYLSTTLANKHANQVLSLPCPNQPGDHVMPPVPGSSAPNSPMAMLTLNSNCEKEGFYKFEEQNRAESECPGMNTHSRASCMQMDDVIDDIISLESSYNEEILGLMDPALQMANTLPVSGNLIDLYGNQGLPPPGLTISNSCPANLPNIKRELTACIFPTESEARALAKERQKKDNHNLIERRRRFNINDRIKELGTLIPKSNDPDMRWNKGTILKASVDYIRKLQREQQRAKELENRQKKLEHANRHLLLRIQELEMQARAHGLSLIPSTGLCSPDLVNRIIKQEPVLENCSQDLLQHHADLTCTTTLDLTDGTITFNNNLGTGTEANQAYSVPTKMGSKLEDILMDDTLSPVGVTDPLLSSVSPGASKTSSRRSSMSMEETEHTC
A number is an active result; . = inactive.

SMILES	GPR151 ag	FBW7 activator	TEAD-YAP inh	MITF primary
Fc1ccc(C(CCCN2CCN3CCCC3C2)c2ccc(F)cc2)cc1 (stereo not given)	.	.	.	.
CCn1c(SCC(=O)Nc2ccc([N+](=O)[O-])cc2)nnc1-c1ccc(O)cc1	.	.	49.8	.
CCOc1cc(CN2CCN(S(=O)(=O)CC)CC2)ccc1OC	.	.	.	.
CCN1CCN(CCOc2cccc3ccccc23)CC1	.	.	.	.
CC(C)c1ccc(NC(=O)C2C3C=CC4(O3)C2C(=O)N(Cc2ccc3c(c2)OCO3)C4C(=O)NC2CCCCC2C)cc1 (stereo not given)	.	.	.	.
c1ccc(-c2cnc(SCCN3CCOCC3)n2CC2CCCO2)cc1 (stereo not given)	.	.	.	57
COc1ccc(CCNc2c(C)c(C)nc3ncnn23)cc1	.	.	60.5	.
Cc1nc2ncnn2c(NCCc2ccccc2)c1C	.	.	42.0	.
Cc1ccc(/C=C2\SC(=S)N(/N=C/c3ccc(C)o3)C2=O)o1	.	.	.	54
CC(=O)N(C1=C(Nc2ccccc2)C(=O)c2ccccc2C1=O)c1ccccc1	.	.	.	.
CCOC(=O)C1C(=O)CC(C)(O)C(C(=O)OCC)C1c1ccc(CC)cc1 (stereo not given)	.	.	.	.
COC(=O)c1ccc(C)c(NS(=O)(=O)c2ccc3c(c2)OCCO3)c1	.	.	57	.
Cc1cccc(NC(=O)Cc2noc(CCC(=O)O)n2)c1C	.	.	.	.
CC1(C)CCN2CCC(C)(C)c3c(O)ccc1c32	.	.	38	.
CC(C)n1c(NCCN2CCOCC2)nc2c(Nc3ccccc3)ncnc21	.	.	41.1	.
CC(=O)/C=C/c1ccc(OCc2ccccc2)cc1	.	.	44	.
CN(C)S(=O)(=O)N1CCC(Oc2ccc(C(=O)N3CCSCC3)cc2)CC1	.	.	.	.
c1ccc(Nc2nc(N3CCOCC3)nc3c2ncn3-c2ccsc2)cc1	.	.	.	.
CN(C)CCOc1cc(-c2cn[nH]c2)ccc1NC(=O)C(O)c1ccc(F)cc1 (stereo not given)	.	.	.	.
Oc1ccc(/C=N/Nc2ccc3ccccc3n2)c(O)c1O	.	.	.	.
Cc1c(N2C(=O)CS/C2=N\N=C\c2ccccc2)c(=O)n(-c2ccccc2)n1C	.	.	.	.
CCOC(=O)c1c2c(n(C)c1CNC(C)C)C(=O)C(=O)c1ccc(Br)cc1-2	.	.	.	.
C/C(=N\Nc1nc2ccccc2[nH]1)c1ccccc1O	.	.	.	52.4
COc1ccc(/C=C(/NC(=O)c2ccc(Cl)cc2)C(=O)Nc2cc(C)cc(C)c2)cc1OC	.	.	.	.
COc1cc([N+](=O)[O-])ccc1N/C=C/C(=O)c1ccco1	.	.	71	.
SMILES	GPR151 ag	FBW7 activator	TEAD-YAP inh	MITF primary
CN=c1scc(-c2ccccc2F)n1/N=C/c1ccccc1	.	.	99	.
CCN(CC)CCCNc1nc2ccccc2c2nc(-c3cccnc3)nn12	.	.	49	.
CCc1ccc(NC(=O)C(C)n2c3ccccc3c3nc(=O)cc(C)n32)cc1 (stereo not given)	.	.	.	.
CCC(CO)Nc1ccc2ncc(-c3ccc4ccccc4c3)n2n1 (stereo not given)	.	.	.	.
Cn1ccc2cc(Nc3nccc(-c4cncc(N5CCOCC5)c4)n3)ccc21	.	.	81	.
COc1cccc(C(NC(=O)C2CCN(C(=O)C(C)(C)C)CC2)c2ccccn2)c1 (stereo not given)	.	.	.	.
NC(=O)c1c(NC(=O)CCl)sc2c1CCC2	.	.	60.9	.
CCOc1ccc(C2Oc3c(cccc3OC)C=C2[N+](=O)[O-])cc1OC (stereo not given)	.	.	.	.
c1ccc(-c2ncn(-c3ccc(Nc4nccc(-c5cncc(N6CCOCC6)c5)n4)cc3)n2)nc1	.	.	73	.
COc1ccccc1OCC(=O)Nc1cccc(C(=O)O)c1	.	.	35.6	.
Cc1ccc(C(=O)OC2CC(n3cc(C)c(=O)[nH]c3=O)OC2CO)cc1 (stereo not given)	.	.	.	.
Cc1cccc(NC(c2ccccc2F)c2ccc3cccnc3c2O)n1 (stereo not given)	.	.	.	.
COC(=O)Nc1ccc(S(=O)(=O)Nc2ccc3c(c2)OCCO3)cc1	.	.	.	.
COc1ccccc1CN1CCC(N2CCN(C)CC2)CC1	.	.	.	.
O=C(CSc1nc(Nc2ccc3c(c2)OCO3)c2ccccc2n1)NCC1CCCO1 (stereo not given)	.	.	.	.
COc1ccc(C2=Nn3c(nnc3-c3ccc(OC)cc3)SC2)cc1	.	.	49	.
Cc1cc(C=O)c(C)n1-c1ccc(C(=O)O)c(Cl)c1	.	.	.	70
Cc1ccc(C(=O)c2oc3ccc(N)cc3c2C)cc1	.	.	54	.
Cc1ccc(/C=C/C2=NC(=C\c3ccc(Cl)cc3)/C(=O)O2)cc1	.	.	.	.
N#CC1=C(N)OC(c2ccccc2)=C(C(=O)c2ccccc2)C1c1cccc(Br)c1 (stereo not given)	.	.	.	.
Cc1cc(C(=O)CSc2nnc3ccccn23)c(C)n1Cc1ccccc1	.	.	63.7	.
O=C(CSc1ccc2nnc(-c3cccs3)n2n1)NCc1ccccc1	.	.	.	.
CC(=O)O[C@@H]1[C@@H](O)CN[C@@H]1Cc1ccccc1	.	.	101.2	.
NNC(=O)/C(=C\c1cccs1)NC(=O)c1ccccc1	.	.	33.5	.
NNC(=O)CC1CC(c2cccc([N+](=O)[O-])c2)=NN1 (stereo not given)	.	.	.	.
SMILES	GPR151 ag	FBW7 activator	TEAD-YAP inh	MITF primary
Oc1c(C(c2ccc(F)cc2)N2CCOCC2)ccc2cccnc12 (stereo not given)	.	.	76	.
CC(=O)c1ccc(N/C=C\C(=O)c2ccc3c(c2)OCO3)cc1	.	.	.	.
COc1ccc2c(C=Nc3ccccc3)c(O)n(C)c(=O)c2c1	.	.	.	.
Nc1c2c3c(c(O)ccc3[nH]c1=O)C(=O)c1ccccc1-2	.	.	37	.
CCNS(=O)(=O)c1ccc(NC(=O)c2ccccc2OCC)cc1	.	.	.	.
CN(Cc1ccccc1)C(=O)c1cccc(N2C(=O)C3C4C=CC(C4)C3C2=O)c1 (stereo not given)	.	.	.	.
CC(=O)Nc1cccc(OCc2nnc(-c3ccccc3)o2)c1	.	.	.	.
O=C(/C=C/c1cccc(N2C(=O)CCC2=O)c1)c1cccc(N2C(=O)CCC2=O)c1	.	.	.	.
c1ccc(-n2cnc3c(Nc4ccc5c(c4)OCO5)nc(Nc4ccc5ncccc5c4)nc32)cc1	.	7.1	.	.
Cc1cccc(Nc2nc3nonc3nc2N/N=C\c2cccs2)c1C	.	.	79	.
O=[N+]([O-])c1cccc(/C=N/Nc2ccc3nnc(C(F)(F)F)n3n2)c1O	.	.	.	.
Cc1cc(OC(C)C(=O)N(Cc2ccco2)C2CCS(=O)(=O)C2)ccc1Cl (stereo not given)	.	.	.	.
Cc1cccc(-n2ncc3c(N(C)C4CCCCC4)ncnc32)c1	.	.	97	.
CCc1ccc(NC(=O)CSc2nnc(-c3ccc(N)cc3)n2C)cc1	.	.	.	.
